# Experimental data as given in PubChem BioAssay AID618 (Sanford-Burnham Center for Chemical Genomics, 2007).
# In all, about 87,000 compounds went through this assay and about 540 (0.62%) were called active. No rule for the calls is given here. This excerpt belongs to a sample that is enriched for actives. Results with a measured potency or affinity are listed apart.
# Test: inhibitors of MT1-MMP promoter transcription, cell-based, luciferase reporter, luminescence (AID 618);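 also: actives suppress MT1-MMP promoter-driven transcription so potencies describe inhibitors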
# Conditions: MT1-MMP promoter luciferase reporter cells
row,Compound,outcome
1,COC(=O)CNC(=O)[C@@]1(C)C=C[C@@H](Cc2ccccc2)N1C(=O)OC,active
2,O=C(O)c1cccc(-c2nnn(Cc3ccccc3)n2)c1,inactive
3,CN(C)c1ncc(C2=C(Cl)C(=O)C(N3CCCC3)=C(Cl)C2=O)s1,inactive
4,CC(=O)N1c2ccccc2C(=O)OC1c1cccnc1 (configuration not stated),inactive
5,COC(=O)C1=C(C)N(CCCC(=O)O)C(=O)NC1c1ccccc1Cl (configuration not stated),inactive
6,OCCN1CCN(Cc2cc(Cl)c3cccnc3c2O)CC1,inactive
7,O=C(Nc1nncs1)C1COc2ccccc2O1 (configuration not stated),inactive
8,CCOc1ccc(C(=O)Nc2cccc(C)n2)cc1,active
9,CC1=CC(C)(C)N2C(=O)C3(C(C#N)=C(N)Oc4cc(C)oc(=O)c43)c3cc(C)cc1c32 (configuration not stated),inactive
10,Cc1noc(C)c1CSc1nnc2scc(-c3ccc(Cl)cc3)n12,inactive
11,O=C(c1cc(-c2ccc(F)cc2)on1)N1CCCC1,inactive
12,CCCC(=O)Nc1ccc(NC(=O)c2ccccn2)cn1,inactive
13,CC(=O)Nc1c2c(nn1-c1ccc(C)cc1C)CSC2,inactive
14,Cc1ccc(-c2nnc(-c3ccc(Br)cc3)o2)o1,inactive
15,Cc1ccccc1/C=C1\CCCc2ccccc2C1=O,inactive
16,c1cc(-c2nc3cc(Cc4ccc5oc(-c6ccncc6)nc5c4)ccc3o2)ccn1,inactive
17,CCOc1ccc(OCc2ccc(C(=O)NCc3cccnc3)o2)cc1,inactive
18,CCN(CCNC(=O)CC1Oc2ccccc2NC1=O)c1ccccc1 (configuration not stated),inactive
19,O=C(CSc1nc2ccsc2c(=O)n1NC(=O)c1ccccc1)NCc1ccco1,inactive
20,Cc1ccc(C(=O)Nc2cccc(C(=O)O)c2)cc1S(=O)(=O)N1CCOCC1,inactive
21,O=C(CCN1C(=O)COc2ccccc21)NCc1cccnc1,inactive
22,O=C(Nc1ccc(O)cc1)C1CCCO1 (configuration not stated),inactive
23,CCCCS(=O)(=O)/C=C\C=C/S(=O)(=O)CCCC,active
24,Cc1nc2nc(-c3ccccc3)cn2nc1C,inactive
25,CC(C)C(=O)N(Cc1cc2ccccc2[nH]c1=O)C(C)C,inactive

row,Compound,outcome
1,CCOc1ccc(-c2cc(CCCC(=O)NCCc3ccccc3)no2)cc1,inactive
2,CC1CCc2nc(NC(=O)c3ccco3)sc2C1 (configuration not stated),active
3,COc1ccc(CSc2nnc(C)n2N)cc1,inactive
4,COc1ccc(Cc2nnc3n2N=C(c2cc4ccccc4o2)CS3)cc1OC,inactive
5,C/C(=C1\SC(N2CCOCC2)=NC1=O)c1ccc(C)cc1,inactive
6,CCOc1ccc(OCc2ccc(C(=O)N3CCOCC3)cc2)cc1,inactive
7,CN(C)c1nc(N)nc(-c2cccnc2)n1,inactive
8,COC(=O)N1[C@H](C)C=C[C@]1(Cc1ccccc1)C(=O)OC,inactive
9,CN(C)S(=O)(=O)N1CCN(C(=O)N2CCOCC2)CC1,inactive
10,O=C(NCc1ccc2c(c1)OCO2)c1c[nH]c2ccc(S(=O)(=O)N3CCOCC3)cc2c1=O,inactive
11,CC(=O)c1c(C)[nH]c(C(=O)Nc2cc(C)ccc2C)c1C,inactive
12,COc1ccccc1OCC(=O)Nc1nc(-c2ccc(S(=O)(=O)N3CCOCC3)cc2)cs1,inactive
13,CC(C)(C)Nc1nc(NCc2cccnc2)nc(N2CCOCC2)n1,inactive
14,COc1ccc2c(c1OC)C(=O)N(c1ccc3c(c1)CCC3)C2=O,inactive
15,Cc1ccc(Nc2nc(N3CCOCC3)c3ccccc3n2)cc1,inactive
16,CCOC(=O)C(N)CSC1CC(=O)N(c2ccc(C(=O)OC)cc2)C1=O (configuration not stated),inactive
17,O=C(O)C1=C(C(=O)N2CCN(C(=O)c3ccco3)CC2)CCCC1,inactive
18,Cc1nc2ncnn2c(C)c1CCC(=O)Oc1ccccc1,inactive
19,Cc1ccc(S(=O)(=O)N2CC3(C)CN(S(=O)(=O)c4ccc(C)cc4)CC(C)(C2)C3)cc1,inactive
20,Cc1cc(C)nc(N2CCCC(C(=O)Nc3ccc4c(c3)OCCO4)C2)n1 (configuration not stated),inactive
21,CCOc1ccccc1NC(=O)C1CCCN(C(=O)NCc2ccccc2)C1 (configuration not stated),inactive
22,Fc1cccc(-c2cc3nc4c(c(N5CCN(c6cnccn6)CC5)n3n2)CCCC4)c1,inactive
23,S=C(Nc1ccccc1)c1ccccn1,inactive
24,Brc1ccc(-c2nc(N/N=C/c3cccnc3)c3ccccc3n2)cc1,inactive
25,CN1/C(=C/C=N/n2cnnc2)C(C)(C)c2ccccc21,inactive

row,Compound,outcome
1,CCOC(=O)c1c(C)c(C(=O)NC2CCCCC2)c(C)n1CC,inactive
2,Nc1nonc1C(=Nc1ccccc1)NO,inactive
3,C=CC(O)(C#CCN(CC)CC)c1ccccc1 (configuration not stated),inactive
4,Cc1c(C(=O)OCCOC(C)C)[nH]c2c1C(=O)CC(c1ccco1)C2 (configuration not stated),active
5,COc1ccc(NC(=O)c2cc(=O)c3ccccc3o2)cn1,inactive
6,C=CCn1c(COc2cccc3ccc(C)nc23)nnc1SCC(=O)O,inactive
7,C/C=C/c1ccc(OCCCNC)c(OC)c1,inactive
8,CN(C)CCNS(=O)(=O)c1ccc(Cl)cc1,inactive
9,CC1=CC(C)(C)N(S(=O)(=O)c2ccc(C)cc2)c2cc(C)ccc21,active
10,Cc1cc(/C=N/n2cnnc2)c(C)n1-c1ccc(OCc2ccc(Cl)cc2)cc1,inactive
11,CCc1nn(C(C)C(=O)NCCN2CCN(c3cccc(C)c3C)CC2)c(=O)c2cc3occc3n12 (configuration not stated),inactive
12,COc1ccc(CCn2c(C)cc3c(c2=O)C(c2ccc4c(c2)OCO4)C(C#N)=C(N)O3)cc1OC (configuration not stated),inactive
13,COc1ccc(N/C=C(\C#N)c2ccc(OCCCF)cc2)cc1,inactive
14,CCNc1nnc(-c2ccc(C)cc2)o1,inactive
15,Cc1ccc(C(=O)Nc2cccc(C(=O)N3CCN(C)CC3)c2)cc1,inactive
16,O=C1CCCCCN1C(=O)c1cccc(C(=O)N2CCCCCC2=O)c1,inactive
17,CC(C)(C)NS(=O)(=O)c1ccc(CCC(=O)NCc2cccnc2)cc1,inactive
18,CC(CNS(=O)(=O)c1cc(Cl)ccc1Cl)CN(C)C (configuration not stated),inactive
19,COc1ccc(-c2nc3n(c2Br)CCC3)cc1,inactive
20,O=C(c1cccs1)N(Cc1ccco1)c1nc(-c2ccc(F)cc2)cs1,inactive
21,CCCNC(=O)Cn1cnc2sc(C(=O)NCCN(CC)CC)c(C)c2c1=O,inactive
22,O=C1/C(=C\c2ccc3ccccc3c2)CCCc2ccccc21,inactive
23,Cc1nnc2n(C3CCCCC3)c(=O)c3c4c(sc3n12)CCC4,inactive
24,Cc1nc(-c2cccc(N)c2)cs1,inactive
25,CCNS(=O)(=O)c1ccc(NC(=O)Cc2ccc(F)cc2)cc1,inactive

row,Compound,outcome
1,CCOc1ccccc1N(C(=O)CNS(=O)(=O)c1ccccc1)C(CC)C(=O)NCc1ccco1 (configuration not stated),inactive
2,O=C(CNC(=O)c1ccc(Br)o1)Nc1cccc(-c2cnc3ccccc3n2)c1,inactive
3,O=C(c1cccn2c(=O)c3cc(Br)ccc3nc12)N1CCN(c2ccccn2)CC1,inactive
4,Cc1cccn2cc(-c3ccccc3)nc12,inactive
5,CC(C)(C)c1ccc(S(=O)(=O)NCc2ccc(C(=O)N3CCCC3)cc2)cc1,inactive
6,CCOc1ccccc1Nc1nc(N)nc(CN(C)C2CCCCC2)n1,inactive
7,COc1cc(-c2nc(-c3cccc(C)c3)no2)cc(OC)c1OC,inactive
8,CCOc1ccc2nc(NC(=O)c3cnc(C)cn3)sc2c1,inactive
9,Cc1c(C(=O)N2CCOCC2)sc2nc(-c3ccccc3)cn12,inactive
10,CCOc1ccc2nc(-c3ccccc3)[nH]c2c1,inactive
11,O=C(Nc1ccc(N2CCCC2)cc1)c1cccc(F)c1,active
12,CCCC(=O)Nc1ccc(Cl)c(NC(=O)c2cccnc2)c1,inactive
13,COc1cc(-c2nc(S(=O)(=O)c3ccc(C)cc3)c(N(C)C)o2)cc(OC)c1OC,inactive
14,Cc1cc(OCCCCCNCCO)cc(C)c1Cl,inactive
15,NC(=O)C1CCN(C(=O)c2cc3ccccn3n2)CC1,inactive
16,O=C(COc1ccc(Cl)cc1Cl)Nc1ccc(Cl)cn1,inactive
17,CCC1(c2ccccc2)NC(=O)N(CC(=O)Nc2cccc(C#N)c2)C1=O (configuration not stated),inactive
18,CC1(c2ccccc2)NC(=O)N(CC(=O)N2CCOCC2)C1=O (configuration not stated),inactive
19,Cc1nn(C)cc1C=NCCOCc1ccccc1,inactive
20,Cc1cnc(C)c(N2CCC(C(=O)NC(C)c3cccs3)CC2)n1 (configuration not stated),inactive
21,CCCOc1ccc(-c2nnc(-c3ccncc3)o2)cc1,inactive
22,O=C(COc1c(F)c(F)c(C(F)(F)F)c(F)c1F)Nc1ccc(N2CCOCC2)c(Cl)c1,inactive
23,Nc1nc(-c2ccc(Cl)cc2)cn1N,inactive
24,Cc1c(C(=O)Nc2ccncc2)oc2ccccc12,inactive
25,CC1C=CC(C)C(C(=O)O)C1C(=O)O (configuration not stated),inactive

row,Compound,outcome
1,Clc1ccc(-n2ncc3c(N4CCCC4)ncnc32)cc1,inactive
2,Cc1c(C(=O)OCC(C)C)[nH]c2c1C(=O)CC(c1cccs1)C2 (configuration not stated),inactive
3,Cc1ccc(-c2nc(CS(=O)(=O)CC(=O)NC3CCCCC3C)c(C)o2)cc1 (configuration not stated),inactive
4,COc1ccc(CNC(=O)[C@H](C)[C@H]2C[C@]2(C)[C@H](NC(=O)OCc2ccccc2)c2ccccc2)cc1OC,inactive
5,COCCNC(=O)C(c1cccs1)N(CCc1ccccc1)C(=O)Cn1nnc2ccccc21 (configuration not stated),inactive
6,O=C(O)c1ccc(COc2ccc(CO)cc2Cl)cc1,inactive
7,COc1ccc(-c2c/c(=N\c3nc(-c4ccccc4)c(C)s3)c3ccccc3o2)cc1O,active
8,COC(=O)C1=C(C)NC(C)=C(C(=O)OC)C1c1ccc2ccccc2n1,inactive
9,Cc1ccccc1C(=O)N1CCC(C(=O)Nc2ccc3c(c2)OCCO3)CC1,inactive
10,CS(=O)(=O)N(Cc1ccccc1)c1ccccc1C(=O)N1CCN(c2ccccc2)CC1,inactive
11,O=C(Nc1nnc(C(F)(F)F)s1)C1COc2ccccc2O1 (configuration not stated),inactive
12,O=C(Nc1nc2ccccc2[nH]1)c1ccc(F)cc1,active
13,Cc1ccc(-n2nc3c(c2NC(=O)c2c(-c4ccccc4Cl)noc2C)CS(=O)(=O)C3)c(C)c1,inactive
14,CC(=Nc1ccccc1)C1=C(O)CSC1=O,inactive
15,c1ccc2c(c1)CCN(c1nc3cc4c(cc3s1)OCO4)C2,inactive
16,COCCn1c(-c2ccccc2F)n[nH]c1=S,inactive
17,Cc1cc(C(=O)CSc2nc3ccc(Cl)cc3[nH]2)c(C)n1CC1CCCO1 (configuration not stated),inactive
18,N#Cc1cc(N)c(Nc2ccccc2)cc1C#N,inactive
19,CSc1nnc(-c2ccc(S(=O)(=O)N3CCOCC3)cc2)n1CC1CCCO1 (configuration not stated),inactive
20,NC(=O)CSc1nnnn1-c1ccc2c(c1)OCCO2,inactive
21,O=C1CSC(=NC2CCCCC2)N1,inactive
22,CC(C)Cn1c(N)c(S(=O)(=O)c2cccs2)c2nc3ccccc3nc21,inactive
